Sampled rows, rich in hits. Any-hit rate of the full collection: about 2.8%.
HIF-2a inh: inhibitors of HIF-2a | 786-0 RCC cells HIF-2a reporter, luciferase luminescence, overnight | inhibition, % at 18.8 µM | 360,000 compounds, 0.72% hits | AID 624352;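 active means inhibition of the luminescence signal of 40% or more relative to plate controls, in a single-dose primary screen at 18.75 µM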
KKLEB tox: counter-screen for CF NF-kB inhibitors: cytotoxicity; KKLEB CF airway cells viability, ATPlite luminescence, overnight; active compounds read low; cells stimulated with P. aeruginosa culture filtrate; activity change (cytotoxicity), % at 5 µM; 360,000 compounds, 0.36% hits; AID 602141;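 active means corrected activity change at or below -50% at 5 µM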
Peg3 promoter: inhibitors of Peg3 promoter; HeLa PEG-Prom luciferase reporter, luminescence, overnight; inhibition, % at 20 µM; 360,000 compounds, 1.7% hits; AID 588405;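 active means inhibition of at least 50% at 20 µM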
CF NFkB block: cystic fibrosis NF-kB activation inhibition; KKLEB NF-kB-GFP reporter, PAF-induced, GFP fluorescence overnight; AID 588850; 360,000 compounds, 0.86% hits; inhibition, % at 5 µM;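 active means at least 50% inhibition at 5 µM, scaled per plate between neutral and stimulator controls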;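 further: PAF is a Pseudomonas aeruginosa culture filtrate used as stimulus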
Shn3 3UTR inh: reduces Shn3 3'UTR luciferase signal in osteoblasts; Clone20 osteoblast Shn3 3'UTR firefly luciferase, 24 h; inhibition, % at 12.5 µM; 360,000 compounds, 0.52% hits; AID 588674;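 active means mean inhibition of at least 75% with every replicate also reaching 75%; inconclusive means mean inhibition at least 75% but some replicate below; inactive means mean inhibition below 75%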
TRPM1 prom inh: inhibitors of MITF-driven TRPM1 promoter in melanoma cells; AID 488899; 330,000 compounds, 0.83% hits; inhibition, % at 12.5 µM; SK-MEL-5 TRPM1 promoter luciferase, 24 h;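 active means mean inhibition across replicates of 60% or more, whatever share of single replicates reaches that level; inconclusive means some that reach 60%, reason not given; inactive means mean inhibition across replicates below 60%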
Each line names hits and unclear results; the compound was inactive in the other large screens.

Cc1ccc(-c2cn(-c3ccc(OC(F)F)cc3)c3[n+]2CCCCC3)cc1	Shn3 3UTR inh 88
CC(=O)Oc1cc2c(cc1Cl)C(c1cccs1)CC1(CC(C)(C)NC(=S)N1)O2 (stereo not given)	none
COc1ccc(Br)cc1C(=O)Nc1cccc(-c2nnc(-c3ccco3)o2)c1	Peg3 promoter 53
CN1CCN(c2ccc(Nc3ccnc4cc(Cl)ccc34)cc2)CC1	Peg3 promoter 61
NC(=O)CC(NC(=O)Cc1cccc2ccccc12)c1ccc(NCC2CC2)c([N+](=O)[O-])c1 (stereo not given)	none
Cn1ccsc1=NC(=O)c1ccc(S(C)(=O)=O)c([N+](=O)[O-])c1	Peg3 promoter 78
CCCCNc1c(-c2ccc(OC)c(SC(C)CC)c2)nc2ccc(C)cn12 (stereo not given)	Peg3 promoter 100.4
CCOc1cc(/C=N\NC(N)=O)cc(Br)c1OC(C)C	Peg3 promoter 56
COc1ccccc1C(=O)Nc1c[nH]c(=O)[nH]c1=O	Peg3 promoter 64
O=[N+]([O-])c1cnc(Sc2ccncn2)c([N+](=O)[O-])c1	Peg3 promoter 112.8 (no result: TRPM1 prom inh)
CC(C)N1C(=O)/C(=C\c2nc3ccccc3c(=O)n2-c2ccccc2)c2ccccc21	HIF-2a inh 87
O=C(COC(=O)/C=C/c1ccc([N+](=O)[O-])cc1)NCC1CCCCC1	none
Cc1ccc(NC2=C/C(=N/S(=O)(=O)c3cccs3)c3ccccc3C2=O)cc1C	none
COc1ccc(C(C(=O)NC2CCCCC2)N(C(=O)CCl)c2cccc(Cl)c2)cc1 (stereo not given)	KKLEB tox -76, Peg3 promoter 102, CF NFkB block 100, Shn3 3UTR inh 92, TRPM1 prom inh 88
C[C@]12CCC(=O)C=C1CC[C@@H]1[C@@H]2[C@@H](O)C[C@@]2(C)[C@H]1CC[C@]2(O)C(=O)CO	CF NFkB block 73
Oc1cc(NCc2ccc(Cl)cc2)cc2cccnc12	none
CC(NCC(O)COC1CCC(C(C)(C)C)CC1)c1ccccc1 (stereo not given)	Peg3 promoter 64
c1ccc2sc(Sc3ncnc4sccc34)nc2c1	CF NFkB block 72
Cn1c(-c2ccccc2)cc2c3no[n+]([O-])c3ccc21	Shn3 3UTR inh 92
O=C1Nc2ccc(Br)cc2/C1=C/C(=O)c1ccccc1	Peg3 promoter 98, TRPM1 prom inh 75
COc1ccc(O[C@@H]2O[C@H](COC(C)=O)[C@@H](OC(C)=O)[C@H](OC(C)=O)[C@H]2NC(C)=O)cc1	Peg3 promoter 79
Cc1ccc(-c2nc3cnccn3c2Nc2c(C)cccc2C)o1	Peg3 promoter 102
CN1CCN(c2ccc(NC(=O)c3cc4ccccc4o3)cc2)CC1	none
CCCCNS(=O)(=O)c1ccc(NC(=O)C(Sc2ccccc2)c2ccccc2)cc1 (stereo not given)	Peg3 promoter 59
Cc1ccccc1CN1C(=O)/C(=C\c2ccc(C(=O)NCCN3CCOCC3)cc2)Sc2ccccc21	Peg3 promoter 56.6
CC(NCC(=O)NC(=O)NCCC1=CCCCC1)c1ccc(S(N)(=O)=O)cc1 (stereo not given)	none
CCOC(=O)[C@H]1[C@H]2COc3ccc(OC)cc3[C@@H]2N2C(=O)CN(C)C(=O)[C@@]12C	none
CCC(/C=C1\Sc2ccc(OC)cc2N1CCO)=C\c1sc2ccc(OC)cc2[n+]1CCO	TRPM1 prom inh 96.1
COc1ccc(NS(=O)(=O)c2ccc(C(=O)N3CCCCCC3)cc2)cc1	Shn3 3UTR inh 82.4
COc1ccc(Cl)cc1-c1cc(C(=O)Nc2ccc(C)c(NS(C)(=O)=O)c2)[nH]n1	Peg3 promoter 69 (no result: TRPM1 prom inh)
COc1ccc(NC(=O)N(C)[C@H]2C[C@H]3c4[nH]c5ccc(-c6ccc7c(c6)OCO7)cc5c4CCN3C[C@H]2[C@H](C)O)cc1	Peg3 promoter 55 (no result: TRPM1 prom inh)
CCOc1ccc(CN(CC)C(=O)c2ccc3c(c2)[nH]c(=O)c(=O)n3CC)cc1OC	none (no result: TRPM1 prom inh)
CC(C)(c1ccccc1)c1ccc(OCCCN2CCNCC2)cc1	Peg3 promoter 79
CCOC(=O)c1cc2c(=O)n3ccccc3nc2n(CCOC)c1=NC(=O)c1ccncc1	none
CCCOCc1ccc(O)c2ncccc12	TRPM1 prom inh 69
Cc1ccccc1-c1nc(CS(=O)(=O)CC(=O)N2CCOCC2)c(C)o1	none
CCOC(=O)COc1ccc2nsnc2c1	none
CC(C)CC1C(=O)N(Cc2cn(CCC3OCCCO3)nn2)CCS(=O)(=O)N1Cc1ccc(-c2ccc(Cl)c(Cl)c2)cc1 (stereo not given)	Peg3 promoter 56 (no result: TRPM1 prom inh)
Cc1ccc(N2C(=O)CCC(C(=O)O)C2c2cccs2)cc1 (stereo not given)	none
CC(Nc1ncnc2ccccc12)c1ccccc1 (stereo not given)	Shn3 3UTR inh 88
O=C(Cc1cccc(C(F)(F)F)c1)Nc1cc(S(=O)(=O)N2CCOCC2)ccc1N1CCCC1	none
Cc1ccccc1OCC(=O)N/N=C/c1ccc([N+](=O)[O-])o1	TRPM1 prom inh 79
CC(O)c1nc2ccccc2n1C/C=C/c1ccccc1 (stereo not given)	none
COc1ccc(/C=N/Nc2ncnc(Cl)c2N)cc1OC	none
Nc1nnc(SCC(=O)Nc2ccccc2N2CCOCC2)s1	none
COc1cc(/C=C2\SC(=Nc3ccccc3)N(CCc3c[nH]c4ccccc34)C2=O)ccc1OC(C)C(=O)O (stereo not given)	none
COc1cc(/C=C2/SC(=S)N(CCC(=O)N3CCN(C)CC3)C2=O)cc(OC)c1OC	Peg3 promoter 53 (no result: TRPM1 prom inh)
C#CC1(N2CCCCC2)CCCCC1	none (no result: TRPM1 prom inh)
Cc1cccc2sc(N(CCCN(C)C)C(=O)CCc3ccccc3)nc12	Peg3 promoter 104
O=C(c1[nH]c(C(F)(F)F)nc1-c1ccccc1)N1CCN(c2ncccc2C(F)(F)F)CC1	none (no result: TRPM1 prom inh)
O=C1NC2c3c(Cl)sc(Cl)c3C(=O)C2O1 (stereo not given)	Peg3 promoter 68
O=C(NCC1CCCCC1)C1(CC2CC(c3cccc(Br)c3)=NO2)CCNCC1 (stereo not given)	Peg3 promoter 99, TRPM1 prom inh 65
O=C1/C(=C/c2cccs2)COc2ccccc21	none
CC(=O)Nc1cccc(-c2csc(C(C)(O)c3ccc(F)c(F)c3)n2)c1 (stereo not given)	none (no result: TRPM1 prom inh)
Cc1ccc(NC(=O)C[n+]2cc(-c3ccc(C)cc3)n3c2CCC3)cc1	none
O=C(Cn1c2ccccc2c(=O)c2ccccc21)N/N=C/c1ccc(N2CCCC2)c([N+](=O)[O-])c1	Peg3 promoter 91, TRPM1 prom inh 89
CCCCC[C@H]1CN(Cc2ccc(OC)cc2)C(=O)[C@@H]1CC(=O)NCc1ccccc1	Shn3 3UTR inh 89
COc1cc(Cl)c(C)cc1NC(=O)COC(=O)c1cc[n+]([O-])cc1	none

Screening results as filed in PubChem BioAssay.
